KCNQ2 pot = potentiators of rat KCNQ2 potassium channel; Potassium voltage-gated channel subfamily KQT member 2 (Rattus norvegicus), O88943; CHO-K1 KCNQ2, FluxOR thallium flux fluorescence; stronger effect = higher value; B-score at 10 µM; hit rate 0.54% among 310,000; AID 2239, 2010;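 active = fluorescence ratio B-score at least 3 SD of library B-scores, with initial fluorescence B-score within 3 of them, cut at about 5.3 in these data; same plate scores as AID 2156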;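 note: B-score of peak minus minimum over baseline fluorescence ratio after K+ and Tl+ stimulus; positive B-score means potentiation of KCNQ2 with more thallium influx and brighter signal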
KCNQ2 block = rat KCNQ2 potassium channel inhibitors, primary screen, cell-based, CHO-K1, FluxOR thallium flux, B-score; Potassium voltage-gated channel subfamily KQT member 2 (Rattus norvegicus), O88943; 20 min; stronger effect = lower value; B-score at 10 µM; hit rate 1.1% among 310,000; AID 2156, 2009;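 active = fluorescence ratio B-score at most minus 3 library SDs, with starting brightness B-score within 2 library SDs, cut at about -5.5 in these data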
Kir21 conf inh = mouse Kir2.1 channel blockers, retest, confirmation, cell-based, FluxOR thallium flux, duplicate. shares compounds with KCNQ2 pot. Kir2.1-expressing cells, FluxOR thallium flux fluorescence; stronger effect = lower value. Tl flux remaining, % of negative control (stronger effect = lower value), % at 10 µM. hit rate 41% among 2,300. AID 2032, 2009;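 active = Primary-screen hit whose thallium flux fell at least 3 control SD below untreated wells in both duplicates, with normal baseline fluorescence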
Target sequence (P35561 whole entry, looked up): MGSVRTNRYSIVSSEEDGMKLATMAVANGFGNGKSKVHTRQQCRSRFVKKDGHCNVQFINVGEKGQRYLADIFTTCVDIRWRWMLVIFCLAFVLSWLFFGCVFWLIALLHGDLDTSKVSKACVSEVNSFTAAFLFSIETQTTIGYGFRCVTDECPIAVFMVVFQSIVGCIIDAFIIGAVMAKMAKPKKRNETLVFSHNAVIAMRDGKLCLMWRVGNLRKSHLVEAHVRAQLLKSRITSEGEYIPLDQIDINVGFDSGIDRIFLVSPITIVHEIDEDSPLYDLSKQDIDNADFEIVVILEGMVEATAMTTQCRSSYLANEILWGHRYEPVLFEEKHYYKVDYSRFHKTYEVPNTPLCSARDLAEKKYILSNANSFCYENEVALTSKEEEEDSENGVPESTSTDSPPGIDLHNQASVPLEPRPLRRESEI
HEK293 ctr = counter-screen for Kir2.1 inhibitors: effect in parental HEK293 cells; shares compounds with KCNQ2 pot; FluxOR thallium flux fluorescence; 0% = unstimulated blank wells; FluxOR signal as % of negative control (100 = no effect), % at 10 µM; hit rate 19% among 2,300; AID 2105;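 active = dye signal at least 3 control SD above or below untreated wells in both duplicates, raw fluorescence within 3, either direction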;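 note: percent is based on the flux ratio of peak minus minimum fluorescence over baseline F0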
CHO-K1 Tl ctr = nonspecific thallium flux increase in parental CHO-K1, confirmation, counter-screen for KCNQ2 potentiator project, cell-based, FluxOR thallium flux, duplicate; shares compounds with KCNQ2 pot; parental CHO-K1 cells, FluxOR thallium flux fluorescence; zero = vehicle mean+3SD, 100% = vehicle-minus-blank window; activity increase over 3SD of controls, % at 10 µM; hit rate 43% among 1,200; AID 2282, 2010;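 active = signal rise of at least 3 SD above the untreated control mean, in both duplicate wells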;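 note: counter screen of KCNQ2 potentiator hits so any rise reflects channel-independent effects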
KCNQ1 pot spec = human KCNQ1 channel potentiation off-target, confirmation, selectivity assay for KCNQ2 potentiator project, cell-based, CHO, FluxOR thallium flux. activation over 3SD threshold, % at 10 µM. shares compounds with KCNQ2 pot. CHO KCNQ1 stable, FluxOR thallium flux fluorescence; beyond 3SD, as % of vehicle-control signal. hit rate 28% among 1,200;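 active = fluorescence ratio rise of at least 3 SD of vehicle wells above their mean, in both replicate wells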
KCNQ2 pot confirm = rat KCNQ2 channel potentiators, confirmation, cell-based, CHO, FluxOR thallium flux, duplicate; CHO-KCNQ2 cells, FluxOR thallium flux fluorescence; potentiation, less the hit threshold, % at 10 µM; shares compounds with KCNQ2 pot; AID 2287, 2010; hit rate 68% among 1,200;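 active = fluorescence ratio rising 3 SD or more over the vehicle control mean in both replicates, plus primary screen hit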;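 note: peak minus minimum thallium fluorescence divided by baseline after K/Tl stimulus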
Kir21 spec = mouse Kir2.1 channel activation off-target, confirmation, selectivity assay for KCNQ2 potentiator project, cell-based, HEK293, FluxOR thallium flux. AID 2345, 2010. activity over 3SD threshold, % at 10 µM. shares compounds with KCNQ2 pot. hit rate 2% among 1,200. HEK293 Kir2.1, FluxOR thallium flux fluorescence;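 active = fluorescence ratio rise of at least 3 SD above the vehicle-control mean, seen in both replicates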
KCNQ2 W236L pot = potentiators of retigabine-insensitive KCNQ2 W236L, mechanism study for KCNQ2 potentiator project, cell-based, rat KCNQ2 W236L, CHO, automated patch clamp; automated patch clamp current; AID 2558, 2010; current increase over 3SD of negative controls (%), stronger effect = higher value, % at 25 µM; shares compounds with KCNQ2 pot; hit rate 10% among 940;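 active = current increase at least 3 SD of the untreated controls above them in both duplicate recordings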
Numbers stand for hits; 0 = inactive; - = not tested or not shown. An excerpt weighted towards active compounds, which were near 1.6% of everything screened.

SMILES	KCNQ2 pot	KCNQ2 block	Kir21 conf inh	HEK293 ctr	others
Cc1cc(C)nc(SCCCNCc2ccc(Br)cc2)n1	0	0	45%	0
COc1ccc(C[C@H]2CN3C(=NC[C@@H]3C(C)C)N2CCNC(=O)CCC2CCCCC2)cc1	-	0	64.0%	0
CCCOc1ccc(/C=C/C(=O)OCC(=O)N(C)c2c(N)n(Cc3ccccc3)c(=O)[nH]c2=O)cc1OCC	-	0	-	-
CCn1nc(NC(=O)c2ccccn2)c2cc3cc(C)ccc3nc21	0	0	-	-
CCN(Cc1ccccc1)S(=O)(=O)c1ccc2c(c1)NC(=O)CS2	0	0	73%	0
Cc1ccc(NC(=O)C2CC3CCC2C3)c(Br)c1 (configuration not stated)	13.7	0	0	0	CHO-K1 Tl ctr=16.9;KCNQ1 pot spec=0;KCNQ2 pot confirm=32.0;Kir21 spec=0;KCNQ2 W236L pot=0
O=S(=O)(NCCc1ccccn1)c1ccc(F)c(F)c1	6.1	0	0	0	CHO-K1 Tl ctr=3.1;KCNQ1 pot spec=0;KCNQ2 pot confirm=0;Kir21 spec=0;KCNQ2 W236L pot=0
c1ccc(COc2ccc(CNCc3cccs3)cc2)cc1	-	0	10.5%	72.0%
O=C1c2ccc3c4c(ccc(c24)C(=O)N1c1ccc(O)cc1)C(=O)N(c1ccc(O)cc1)C3=O	11	0	0	0	CHO-K1 Tl ctr=2.5;KCNQ1 pot spec=45;KCNQ2 pot confirm=0;Kir21 spec=0
O=C(O)CC/C(=N\NC(=O)c1ccccc1Br)c1ccccc1	-	0	-	-
Cn1c(CSc2ccccc2)c(C#N)c2ccccc21	0	0	-	-
CC1CN(C(=O)CCC(=O)NCc2ccc(F)cc2)c2ccccc2S1 (configuration not stated)	-	0	-	-
N/C(=N\OC(=O)COc1ccc(Br)cc1)c1ccncc1	0	0	-	-
CCOC(=O)C1CCCN(c2c(C(=O)c3ccccc3)cnc3ccccc23)C1 (configuration not stated)	-	0	-	-
Cc1cc(Cl)c(S(=O)(=O)N2CCCC2)cc1OCC(=O)NC1CCCCC1	27.4	0	0	139.0%	CHO-K1 Tl ctr=0;KCNQ1 pot spec=0;KCNQ2 pot confirm=132.9;Kir21 spec=0;KCNQ2 W236L pot=0
COc1ccccc1S(=O)(=O)Cc1ccc(C(=O)NCCCN2CCN(c3ccc(F)cc3)CC2)o1	-	0	-	-
CN(CC(=O)Nc1ccc(Cl)cc1)CC(=O)Nc1cc(Cl)ccc1C#N	-	0	-	-
Cc1cccc(CS(=O)(=O)Cc2ccc(C(=O)NC3CCCC3)o2)c1	0	0	-	-
O=C(NC1CCOCC1)C1CCC(=O)N(CCc2ccc(Cl)cc2)C1 (configuration not stated)	0	0	-	-
O=C(CSCc1cnn(-c2ccccc2)c1-n1cccc1)NCc1cccs1	-	0	0	0
CCN1CCN(S(=O)(=O)c2ccc(OC)c(NC(=O)c3ccccc3)c2)CC1	0	0	-	-
S=c1nc(C2CC2)[nH]c2ccccc12	15.6	0	0	341.0%	CHO-K1 Tl ctr=16.6;KCNQ1 pot spec=0;KCNQ2 pot confirm=46.2;Kir21 spec=0;KCNQ2 W236L pot=0
O=C(NCCCN1CCCC1=O)c1cc2nc(-c3ccco3)cc(C(F)(F)F)n2n1	-	0	-	-
Cc1nn(C)c(C(=O)NC(=S)Nc2ccccc2Br)c1Cl	6.84	0	0	215.5%	CHO-K1 Tl ctr=0;KCNQ1 pot spec=0;KCNQ2 pot confirm=54.7;Kir21 spec=0;KCNQ2 W236L pot=0
O=C(NCC(c1ccco1)N1CCc2ccccc2C1)c1c(F)cccc1F (configuration not stated)	0	0	-	-
SMILES	KCNQ2 pot	KCNQ2 block	Kir21 conf inh	HEK293 ctr	others
CCN(CC)CC(O)COC(c1ccccc1)c1ccccc1 (configuration not stated)	0	0	-	-
CN(C)CCCOC(=O)c1sc2ccccc2c1Cl	-	0	29.0%	0
CCN=c1scc(-c2ccc(F)cc2)n1/N=C/c1ccccn1	0	0	-	-
NC(=O)c1cccc(N=Cc2cc(Cl)cc(Cl)c2O)c1	13.2	0	0	0	CHO-K1 Tl ctr=4.4;KCNQ1 pot spec=30.6;KCNQ2 pot confirm=22.0;Kir21 spec=0;KCNQ2 W236L pot=0
O=[N+]([O-])c1ccc(S(=O)(=O)NCC(c2cccnc2)N2CCc3ccccc32)cc1 (configuration not stated)	0	0	-	-
CCCn1c(/N=C/c2ccccc2O)nc2ccccc21	0	0	-	-
COc1cc(N2C(=O)c3ccccc3C2=O)c(Cl)cc1C(=O)OCC(=O)N(C)C	0	0	-	-
CCc1nc2sc3c(c2c(=S)[nH]1)CC(C)(C)OC3	0	0	-	-
COc1ccc(OC)c(NC(=O)CSc2nnc(NC(=O)c3ccco3)s2)c1	0	0	-	-
CCOc1ccc(NC(=O)CCNS(=O)(=O)c2ccc3c(c2)CC(C)N3C(C)=O)cc1 (configuration not stated)	-	0	-	-
CC1(C)Oc2ccc3ccc(=O)oc3c2C(/C=N/O)=C1Cl	-	0	-	-
CC(Oc1ccc(Br)cc1)C(=O)O/N=C(\N)c1ccncc1 (configuration not stated)	-	0	-	-
Clc1cccc(Cl)c1COn1nnc2ccccc21	-	0	-	-
CC(C)c1ccc(NC(=O)N2CCN(S(=O)(=O)c3ccccc3)CC2)cc1	7.3	0	-	-	CHO-K1 Tl ctr=0;KCNQ1 pot spec=0;KCNQ2 pot confirm=0;Kir21 spec=0;KCNQ2 W236L pot=0
COc1ccc(-c2cc3cc(OC)c(OC)cc3c(C)n2)cc1C	-	0	-	-
COc1ccc(CN2CCCC(C(=O)c3cccc(C(F)(F)F)c3)C2)cc1O (configuration not stated)	-	0	39.5%	0
O=C(NCc1ccc(Cl)s1)C1CCC(=O)N(CCc2ccccn2)C1 (configuration not stated)	0	0	-	-
COc1ccc(/C=N/c2sc3c(c2C#N)CCN(Cc2ccccc2)C3)c(O)c1	-	0	-	-
Cc1cccc(NC(=O)NNC(=O)COc2ccc3ccccc3c2)c1	-	0	-	-
CC1CCN(CC(O)CN2c3ccccc3Sc3ccccc32)CC1 (configuration not stated)	-	0	-	-
COc1cccc(/C(=N/O)C2CC2c2ccc(Cl)cc2)c1 (configuration not stated)	6.7	0	0	0	CHO-K1 Tl ctr=33;KCNQ1 pot spec=0;KCNQ2 pot confirm=8.1;Kir21 spec=0;KCNQ2 W236L pot=0
CCOc1ccc2ccc(OCC)c(/C=N/n3cnnc3)c2c1	0	0	-	-
COc1ccc(OCCNS(=O)(=O)c2ccc3oc4ccccc4c3c2)cc1	0	0	-	-
O=C(CC12CC3CC(CC(C3)C1)C2)NCC(c1ccc(F)cc1)N1CCOCC1 (configuration not stated)	11	0	0	0	CHO-K1 Tl ctr=0;KCNQ1 pot spec=0;KCNQ2 pot confirm=36;Kir21 spec=0;KCNQ2 W236L pot=0
CCc1ccccc1N1C(=O)C(Cl)=C(N2CCOCC2)C1=O	0	0	-	-
C#CCNC(=O)C1=C[C@@H](c2ccc(C#C)cc2)C[C@@H](OCc2ccc(CO)cc2)O1	-	0	66%	0
CC(=O)Nc1ccc(CN2CCCC(C(=O)c3cccc(C(F)(F)F)c3)C2)cc1 (configuration not stated)	-	0	-	-
Cc1ccc(S(=O)(=O)Nc2cc(=O)[nH]c(SCC(=O)Nc3cccc(C)c3)n2)cc1	5.3	0	0	0	CHO-K1 Tl ctr=30;KCNQ1 pot spec=0;KCNQ2 pot confirm=18;Kir21 spec=0;KCNQ2 W236L pot=0

Bioassay records deposited in PubChem BioAssay by Johns Hopkins Ion Channel Center.
